The source of these data is PubChem BioAssay (Tox21).

Records with an inconclusive call do not appear. Active and inactive are the calls of the source. Unless noted, the call rests on the fitted dose curve; in most records, active means well fitted cell-killing curve with a large enough effect in the repeat runs; inconclusive means weak or mixed curves, or effect the other way; inactive means no such curve, though single readings can be large or run the other way.

Experiment [1] can be described thus: qHTS assay to identify small molecule antagonists of the peroxisome proliferator-activated receptor gamma (PPARg) signaling pathway - cell viability counter screen (AID 743194). Further: nearly all actives have a fitted effect of over 55% in size. Further: potency means the concentration at half of the fitted maximal effect. The method, boiled down:
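Viability was measured as CellTiter-Glo luminescence in GeneBLAzer PPARg UAS-bla HEK293H cells. These cells had been exposed 17 h at 37 C to compounds together with rosiglitazone at 50 nM final, with the beta-lactamase readout taken in the same wells.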
(In general: qHTS replaces the single test concentration by a dilution series.)

Experiment [2] is described as follows: qHTS assay for small molecule agonists of the antioxidant response element (ARE) signaling pathway - cell viability counter screen (AID 743203; calls by dose curve; further: nearly all actives have a fitted effect of over 55% in size; further: potency means the concentration at half of the fitted maximal effect). The method, boiled down: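 Luminescence read-out (CellTiter-Glo, 30 min at room temperature) measured cell viability in the same wells as the ARE beta-lactamase reporter. HepG2 ARE-bla cells were treated with compounds for 16 hrs at 37C/5% CO2.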

Experiment [3] can be described thus: qHTS assay for small molecule activators of the heat shock response signaling pathway - cell viability counter screen (AID 743209). Further: nearly all actives have a fitted effect of over 50% in size. In short, it runs like this: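 HSE-bla HeLa; 1500 cells/well; overnight 37 C, 5% CO2; compound 5 h 37 C; LiveBLAzer B/G substrate 2.5 h RT; CellTiter-Glo 30 min RT; luminescence.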
Experiment [4] can be described thus: qHTS assay for small molecule activators of the heat shock response signaling pathway (AID 743210; active means well fitted activation curve with a large enough effect in the signal ratio in the repeat runs, with a control signal flat, not every such curve was filed as active; the % refers to the signal ratio; further: series mostly up to about 63 µM). In short, it runs like this:
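Compound exposure lasted 5 h at 37 C in HeLa cells carrying a heat-shock-element-driven beta-lactamase reporter. Read-out: fluorescence intensity after 2.5 h room-temperature loading with LiveBLAzer B/G FRET substrate.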

Experiment [5] in a line: qHTS assay for small molecule agonists of the antioxidant response element (ARE) signaling pathway (AID 743202; active means well fitted activation curve with a large enough effect in the signal ratio in the repeat runs, not every such curve was filed as active; the % refers to the signal ratio; further: potency means the concentration at half of the fitted maximal effect). In short, it runs like this: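 After 16 hours of compound treatment at 37 C, HepG2 cells with a stably integrated ARE-driven beta-lactamase reporter were loaded 2 hours at room temperature with LiveBLAzer B/G FRET substrate and fluorescence intensity measured.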

Experiment [6] has as its target Peroxisome proliferator-activated receptor gamma (Homo sapiens) (UniProt P37231). The experiment can be described thus: qHTS assay to identify small molecule antagonists of the peroxisome proliferator-activated receptor gamma (PPARg) signaling pathway (AID 743191; calls by dose curve; further: potency means the concentration at half of the fitted maximal effect; nearly all actives have a fitted effect of over 30% in size). In short, it runs like this: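 Beta-lactamase reporter under UAS control in HEK293H PPARg-bla cells; compound treatment 17 h at 37C. Read-out: fluorescence intensity after 1 h room-temperature incubation with LiveBLAzer B/G FRET substrate.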

Peroxisome proliferator-activated receptor gamma (Homo sapiens), sequence (P37231 whole entry, looked up): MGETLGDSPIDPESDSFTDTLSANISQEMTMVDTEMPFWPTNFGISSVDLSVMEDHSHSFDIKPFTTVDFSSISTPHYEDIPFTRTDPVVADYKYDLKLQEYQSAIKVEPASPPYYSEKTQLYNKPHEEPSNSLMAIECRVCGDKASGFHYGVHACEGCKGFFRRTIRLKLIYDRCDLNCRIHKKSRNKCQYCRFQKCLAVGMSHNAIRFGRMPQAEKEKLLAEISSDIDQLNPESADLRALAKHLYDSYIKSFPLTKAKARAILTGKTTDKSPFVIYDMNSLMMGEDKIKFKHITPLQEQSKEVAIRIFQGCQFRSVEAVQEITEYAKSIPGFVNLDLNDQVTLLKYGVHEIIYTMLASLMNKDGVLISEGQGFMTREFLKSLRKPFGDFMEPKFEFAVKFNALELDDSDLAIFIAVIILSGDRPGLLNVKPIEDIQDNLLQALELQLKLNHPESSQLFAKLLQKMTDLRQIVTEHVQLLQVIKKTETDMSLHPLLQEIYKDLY

With `COc1cc2nc(Cl)nc(N)c2cc1OC`, the Potency entry in experiment [1], in experiment [2], in experiment [3] and in experiment [4] was “inactive” each time.
Take `Nc1ccc([N+](=O)[O-])c(C(F)(F)F)c1`: the Potency result in experiment [1], in experiment [5], in experiment [2], in experiment [3] and in experiment [4] was “inactive” each time.
On to `CCCCCCOC(=O)NC(=N)c1ccc(NCc2nc3cc(C(=O)N(CCC(=O)OCC)c4ccccn4)ccc3n2C)cc1`, for which the Potency in experiment [6] was 29.8 µM (active); in experiment [1], 13.3 µM (active); in experiment [2], 26.6 µM (active). Besides, the Potency result in experiment [4] was “inactive”.
Consider `C/C=C(/C(=C/C)c1ccc(OC(C)=O)cc1)c1ccc(OC(C)=O)cc1`, for which the Potency in experiment [5] was 13.3 µM (active). Besides, the Potency result in experiment [2] and in experiment [3] was “inactive” throughout.
Take `CCN(CC)c1ccc(C(=C2C=CC(=[N+](CC)CC)C=C2)c2cc(S(=O)(=O)O)ccc2S(=O)(=O)[O-])cc1`: the Potency result in experiment [1], in experiment [5], in experiment [2] and in experiment [4] was “inactive” throughout.
Regarding `CN1Cc2cc(C(=O)N3CCC(C4CCNCC4)CC3)ccc2NC(CC(=O)O)C1=O` (stereo not given), the Potency result in experiment [1], in experiment [5], in experiment [2], in experiment [3] and in experiment [4] was “inactive” each time.
